Records with an inconclusive call do not appear. Where a call stands in place of a potency, no number is given. Active and inactive are the calls of the source. Calls come from the whole dose curve; as a rule, active = well fitted cell-killing curve with a large enough effect; inconclusive = small, poorly fitted or top-dose-only effect; inactive = flat fitted curve, though single readings scatter.
assay: Cell Viability - LYMP2-013 (AID 970); details: LYMP2-013 lymphoblastoid cells viability; series mostly up to 92.2 µM; note: nearly all actives have a fitted effect of over 55% in size
Excerpt: NIH Chemical Genomics Center [NCGC]
NIH Molecular Libraries Screening Centers Network [MLSCN]
National Institutes of Environmental Health Sciences [NIEHS]
National Toxicology Program [NTP]
We have developed a 1536-well cell-based assay for quantitative high throughput screening (qHTS) against a number of cell lines to determine in vitro cytotoxicity of small molecules. This particular assay uses a human lymphoblastoid cell line (LYMP2-013) purchased from Coriell Institute for Medical Research.
NCGC Assay Protocol Summary:
The CellTiter-Glo luminescent cell viability assay (Promega) is a homogeneous method to measure the number of viable cells in culture. The end point readout of this assay is based on quantitation of intracellular ATP, an indicator of metabolic activity, using the luciferase reaction. Luciferase catalyzes the oxidation of beetle Luciferin to oxyluciferin and light in the presence of ATP. The luminescent signal is proportional to amount of ATP present.
Using the CellTiter-Glo luminescent cell viability assay, the amount of cellular ATP was measured in the lymphoblastoid cell line with complete culture medium following compound treatment for 24 hours. The assay was performed in opaque white Kalypsys 1536-well plates. In the screen, tetraoctylammonium bromide was used as positive control. Library compounds were measured for their ability to cause acute toxicity in the cell line, as reflected by a decrease in intracellular ATP levels, in a concentration-dependent manner. […] AC50 values were determined from concentration-response data modeled with the standard Hill equation.
qHTS protocol for CellTiter Glo lymphoblastoid cellular assay
[Step] [Parameter] [Value] [Description]
1. Reagent; 5 uL; 2500 lymphoblastoid cells/well
2. Time; 5 hr; 37 C incubation
4. Controls; 23 nL; Tetraoctylammonium bromide 6.4pM to 92 uM
5. Time; 24 hr; 37 C incubation
6. Reagent; 5 uL; CellTiter Glo reagent
7. Time; 30 min; Room Temperature
8. Detection; Luminescence; Viewlux plate reader
Keywords: cell viability, cytotoxicity, lymphoblastoid cell line, luminescence, NTPHTS, NTPHTS_NCGC, NIEHS, DSSTox, MLSMR, MLSCN, NIH Roadmap, qHTS, NCGC
Potency is the fitted concentration of half-maximal effect.

Row | Structure (SMILES) | Potency
1 | CCCCCCCCC1CO1 (stereo not given) | inactive
2 | Nc1ccc2c(c1)C(=O)c1ccccc1C2=O | inactive
3 | COc1ccc(C(=O)Nc2ccccc2)cc1[N+](=O)[O-] | inactive
4 | CCCC(=O)OC(=O)CCC | inactive
5 | CCCCCCCC/C=C\CCCCCCCC(=O)N(CCO)CCO | inactive
6 | O=C(O)/C=C/c1ccc(/C=C/C(=O)O)cc1 | inactive
7 | Cc1ccc(O)c(N)c1 | 79.4 µM (active)
8 | CCCCCCN | inactive
9 | Oc1ccc2c(c1)OCO2 | inactive
10 | C=C1CC[C@H](O)C/C1=C/C=C1\CCC[C@]2(C)[C@@H]([C@H](C)CCCC(C)C)CC[C@@H]12 | 50.1 µM (active)
11 | CC1=C(/C=C/C(C)=C/C=C/C(C)=C/C=O)C(C)(C)CCC1 | 50.1 µM (active)
12 | CN(C)c1ccc(Cc2ccc(N(C)C)cc2)cc1 | inactive
13 | CC(/C=C/C=C(C)/C=C/C(=O)O)=C\C=C\C=C(C)\C=C\C=C(C)\C=C\C(=O)O | inactive
14 | CC(C)S | inactive
15 | O=c1[nH]ncc2ccccc12 | inactive
16 | Cc1ccc2ccc3cccc4ccc1c2c34 | inactive
17 | C1CCCNCC1 | inactive
18 | c1c[nH]cn1 | inactive
19 | c1ccc(Nc2cccc3ccccc23)cc1 | inactive
20 | CC(=O)CC(=O)Nc1ccccc1 | inactive

Row | Structure (SMILES) | Potency
21 | Nc1cc([N+](=O)[O-])ccc1O | inactive
22 | CCN(CC)c1ccc2c(C)cc(=O)oc2c1 | inactive
23 | Cc1c(N)cccc1Cl | inactive
24 | CC(=O)OCc1ccc2c(c1)OCO2 | inactive
25 | C=CC(C)(O)CCCC(C)CCCC(C)CCCC(C)C (stereo not given) | inactive
26 | CC(=O)OC1CC(C)OC(C)O1 (stereo not given) | inactive
27 | CCC(Cl)CC(Cl)C(Cl)C(Cl)C(Cl)C(C)Cl (stereo not given) | inactive
28 | CC(C)OCC1CO1 (stereo not given) | inactive
29 | CCCCC(CC)COCCCN (stereo not given) | inactive
30 | Cc1ccc(N)cc1[N+](=O)[O-] | inactive
31 | C/C=C/C=C/C=O | 39.8 µM (active)
32 | COc1ccc(C)cc1N | inactive
33 | CC(C)(C)C(=O)C1C(=O)c2ccccc2C1=O | inactive
34 | c1ccc(COCc2ccccc2)cc1 | inactive
35 | c1ccc(CSCc2ccccc2)cc1 | inactive
36 | O=C(Cl)c1ccc([N+](=O)[O-])cc1 | inactive
37 | Nc1ccc(-c2ccc(N)c(O)c2)cc1O | inactive
38 | Nc1cc(C(=O)O)c(O)c(S(=O)(=O)O)c1 | inactive
39 | c1ccc2c(c1)ccc1ccccc12 | inactive
40 | Nc1ccc(N=Nc2ccccc2)c(N)c1 | inactive
